# Assay results published in PubChem BioAssay (NCATS).
# Results filed as inconclusive are left out. Where a call stands in place of a potency, no number is given. Unmarked numbers belong to inactive results. Active and inactive are the calls of the source. Calls follow the shape of the dose curve; as a rule, active = well fitted inhibition curve with a large enough effect; inconclusive = small, poorly fitted or top-dose-only effect; inactive = flat fitted curve, though single readings scatter.
# Experiments:
# [1] = target: Calcium and integrin-binding protein 1 (Homo sapiens) (UniProt Q99828); assay: Primary qHTS for Identification of Calcium Integrin Binding Protein 1 (CIB1) Competitor (AID 1508620); conditions: CIB1-GST / FITC-alphaIIb peptide fluorescence polarization; series mostly up to 114 µM;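 also: GST tagged CIB1 binding a fluorescein labelled alphaIIb integrin peptide tracer; top concentration of the series differs between compounds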
# Summary of the method: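 Fluorescence polarization competition: GST-tagged CIB1 (1 uM final) preincubated with compound 15 min at room temperature, then FITC-labelled alphaIIb peptide (100 nM final) added. After 15 min at room temperature, polarization read at Ex 480/Em 540.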
# [2] = Primary qHTS for inhibitors of nuclear receptor binding SET domain protein 2 (NSD2) in an isogenic RCH-ACV NSD2 p.E1099K mutant (9B) (AID 1645876); conditions: RCH-ACV (leukaemia line) NSD2 E1099K (9B) viability, CellTiter-Glo, 72 h; series mostly up to 44.9 µM; also: nearly all actives have a fitted effect of over 70% in size; also: potency is read from the fitted curve at half-maximal effect
# Calcium and integrin-binding protein 1 (Homo sapiens), sequence (Q99828 whole entry, looked up): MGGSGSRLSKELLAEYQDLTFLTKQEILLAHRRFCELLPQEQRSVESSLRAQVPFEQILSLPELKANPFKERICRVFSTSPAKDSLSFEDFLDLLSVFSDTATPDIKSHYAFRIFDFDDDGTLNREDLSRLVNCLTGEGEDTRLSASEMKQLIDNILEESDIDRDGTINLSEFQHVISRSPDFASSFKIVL
SMILES,Potency [1],Potency [2],"activity change, negative = viability loss [2]"
C[C@@H]1C(=O)O[C@H]2C[C@]34[C@H]5C[C@@H](C(C)(C)C)[C@]36[C@@H](OC(=O)[C@H]6O)O[C@]4(C(=O)O5)[C@]21O,inactive,inactive,–
C[C@H]1CC(=O)Nc2cccc(-c3cnn(C(C)(C)C)c3)c2N1,inactive,inactive,–
C=CC1C(OC2OC(CO)C(O)C(O)C2O)OC=C2C(=O)N3C(C(=O)O)Cc4c([nH]c5ccccc45)C3CC21 (stereo unspecified),inactive,inactive,–
Oc1ccc(CNc2ccccc2F)c2cccnc12,inactive,12.9 µM (active),–
C=C[C@]1(C)C[C@H](O)[C@@H]2[C@H](OC(=O)[C@@H]2C)C1/C(C)=C/O[C@@H]1O[C@H](CO)[C@@H](O)[C@H](O)[C@H]1O (stereo partly specified),inactive,inactive,–
C[C@@H]1C(=O)O[C@H]2[C@H](O)C34[C@H]5C[C@@H](C(C)(C)C)C36[C@@H](OC(=O)[C@@H]6O)O[C@@]4(C(=O)O5)[C@@]12O (stereo partly specified),inactive,inactive,–
CC1=C(C(=O)O)/C(=C/CO[C@@H]2O[C@H](COC(=O)/C=C/c3ccc(O)cc3)[C@@H](O)[C@H](O)[C@H]2O)C(O)C1 (stereo partly specified),inactive,inactive,–
CC1(C)CCC(C)(C)c2cc(C3(c4ccc(C(=O)O)cc4)OCCO3)ccc21,inactive,inactive,–
CC(=O)OC1C(=O)C2(C)C(O)CC3OCC3(OC(C)=O)C2C(OC(=O)c2ccccc2)C2(O)CC(OC(=O)C(O)C(NC(=O)c3ccccc3)c3ccccc3)C(C)=C1C2(C)C (stereo unspecified),inactive,0.0052 µM (active),–
CC(=O)C1=C(C)N(c2cccc(C(F)(F)F)c2)C(=O)N[C@H]1c1ccc(C#N)nc1,inactive,–,-10.2% [at 9.23 µM]
Cc1cc(O)c(-c2ccc([C@@H](C)CN(C)C)cc2)c2c1[nH]c(=O)c1sccc12,inactive,0.0742 µM (active),–
COC(=O)C1=CO[C@@H](O[C@@H]2O[C@H](CO[C@@H]3O[C@H](COC(=O)/C=C/c4cc(OC)c(O)c(OC)c4)[C@@H](O)[C@H](O)[C@H]3O)[C@@H](O)[C@H](O)[C@H]2O)[C@@H]2C(CO)=CC[C@H]12,inactive,inactive,–
C/C1=C\CC[C@H](C)CCO[C@@H]2O[C@H](CO[C@@H]3OC[C@](O)(COC1=O)[C@H]3O)[C@@H](O)[C@H](O)[C@H]2O,inactive,inactive,–
C=C1C[C@]23C[C@H]1CC[C@H]2[C@]1(C)CCC[C@@](C)(C(=O)O)[C@H]1[C@@H]3C(=O)O,inactive,inactive,–
CC(C)c1ccc(CO)cc1O[C@@H]1O[C@H](CO)[C@@H](O)[C@H](O)[C@H]1O,inactive,inactive,–
C=C(C(=O)O)C1CCC2(C)CCC(O)C(=C)C2C1 (stereo unspecified),inactive,inactive,–
O=C1Nc2ccccc2C(O)(c2ccccc2)C1O (stereo unspecified),inactive,inactive,–
CC1(C)C2CC(OC3OC(COC4OCC(O)(CO)C4O)C(O)C(O)C3O)C1(C)CC2O (stereo unspecified),inactive,inactive,–
CC1=CC2/C=C(\C)CC[C@@H](O)[C@@H](O)[C@@H]3O[C@@H]3C(=O)[C@]23C(=O)N[C@@H](CC(C)C)[C@@H]3[C@@H]1C (stereo partly specified),inactive,inactive,–
C[C@@H]1C[C@@H](O)[C@@]23CO[C@@H](O)[C@@H]2CCC[C@@H]3[C@@]12C[C@@H](c1ccoc1)OC2=O,inactive,inactive,–
COc1cc2c(cc1OC)CC(=O)N(CCCNC[C@H]1Cc3cc(OC)c(OC)cc31)CC2,inactive,inactive,–
CC1=CC(=O)CC2C1(O)CCC(C)C21CC(c2ccoc2)OC1=O (stereo unspecified),inactive,inactive,–
C=C1C(=O)O[C@H]2[C@H]1CC/C(C)=C/CC[C@@]1(C)O[C@@H]21,inactive,25.8 µM (active),–
C=C1CC[C@@H]2[C@](C)(CO[C@@H]3O[C@H](CO)[C@@H](O)[C@H](O)[C@H]3O)[C@H](O)CC[C@@]2(C)[C@@H]1C/C=C1/C(=O)OC[C@H]1O,inactive,inactive,–
O=C1NC2CCc3nc4ccccc4c(=O)n3C2=Nc2ccccc21 (stereo unspecified),inactive,inactive,–
Nc1nc2c(ncn2[C@@H]2O[C@H](CO)[C@@H](O)[C@H]2O)c(=O)[nH]1,inactive,inactive,–
CCC(C)/C=C(C)/C=C/c1cc2c(cn1)C(=O)C(C)(OC(C)=O)C(O)=C2Cl (stereo unspecified),inactive,inactive,–
CC(=O)O[C@@H]1C[C@@H](OC(C)=O)C(C)(C)/C=C/[C@H](C)[C@H](OC(C)=O)[C@@]2(O)C[C@H](C)[C@H](OC(=O)c3ccccc3)[C@@H]2/C=C/1C,inactive,inactive,–
